# IL1B secr inh = inhibitors of inflammasome signaling (IL-1 beta secretion); THP-1 LPS/ATP IL-1B secretion, AlphaLISA, 16 h; hits give low values; activity change, % at 57.5 µM; 360,000 compounds, 4.7% hits; AID 743279; in the data active = activity change below about -50%; inconclusive = mostly about -30% to -49%; also: % is scaled to controls: 0 for no effect and ±100 for the full control effect
#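 Secreted IL-1B measured by AlphaLISA bead assay after 16 h compound exposure of THP-1 cells; compounds (final up to 57.5 uM) added 1 h before LPS (250 ng/mL) and ATP (1.25 mM) stimulation; lower signal means less secretion.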
# USP1-UAF1 inh = inhibitors of human USP1/UAF1 deubiquitinase. O94782. recombinant USP1/UAF1, Ub-Rhodamine cleavage fluorescence. Potency, µM (titrated, usually from 57.1 µM), inactives show at the top dose activity change, negative = inhibition, most hits filed as inhibitors. 390,000 compounds, 0.23% hits. AID 743255; also: potency is read from the fitted curve at half-maximal effect; % is scaled to controls: 0 for no effect and ±100 for the full control effect; nearly all actives have a fitted effect of over 60% in size
#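 In this screen, compounds sit with the deubiquitinase complex (1nM) for 15 min at room temperature before Ub-Rho is added at 150nM final. Fluorescence rise is then followed for 6 reads every 60 seconds.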
# ATXN viability = viability counter-screen for ATXN expression inhibitors; Potency, µM (series often up to 56.7 µM), usual class: cytotoxic; 400,000 compounds, 0.49% hits; S2 cells (HEK-293 line with an ATXN2-luciferase reporter) viability, CellTiter-Fluor protease fluorescence, 24 h; also: potency is read from the fitted curve at half-maximal effect; nearly all actives have a fitted effect of over 40% in size
# ATXN2 expr inh = reduces ATXN2 reporter expression in HEK-293 cells. HEK-293 ATXN2-luciferase reporter, luminescence, 24 h. Potency, µM (doses to about 57 µM), for inactives: at the highest dose activity change, negative = inhibition, usual class: inhibitors. 360,000 compounds, 0.72% hits. AID 1745845; also: potency is read from the fitted curve at half-maximal effect; % is scaled to controls: 0 for no effect and ±100 for the full control effect; nearly all actives have a fitted effect of over 55% in size
#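 ATXN2-luciferase reporter cells (luciferase flanked by upstream and downstream ATXN2 gene portions) were treated 24 h at 37 °C with compounds at up to 57 uM. SteadyGlo luminescence gave expression; GF-AFC fluorescence gave viability.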
# USP2a block = blocks human ubiquitin-specific protease USP2a; USP2 core, Ub-CHOP2 coupled fluorogenic reporter, 485/531; Potency, µM (series often up to 38.3 µM), inactives show at the top dose activity change, negative = inhibition, hits mostly inhibitors; 330,000 compounds, 0.01% hits; AID 463254;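 also: potency is read from the fitted curve at half-maximal effect; plate controls were DMSO wells for no effect and full inhibition by NEM control for full effect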
# Target sequence (O75604 whole entry, looked up): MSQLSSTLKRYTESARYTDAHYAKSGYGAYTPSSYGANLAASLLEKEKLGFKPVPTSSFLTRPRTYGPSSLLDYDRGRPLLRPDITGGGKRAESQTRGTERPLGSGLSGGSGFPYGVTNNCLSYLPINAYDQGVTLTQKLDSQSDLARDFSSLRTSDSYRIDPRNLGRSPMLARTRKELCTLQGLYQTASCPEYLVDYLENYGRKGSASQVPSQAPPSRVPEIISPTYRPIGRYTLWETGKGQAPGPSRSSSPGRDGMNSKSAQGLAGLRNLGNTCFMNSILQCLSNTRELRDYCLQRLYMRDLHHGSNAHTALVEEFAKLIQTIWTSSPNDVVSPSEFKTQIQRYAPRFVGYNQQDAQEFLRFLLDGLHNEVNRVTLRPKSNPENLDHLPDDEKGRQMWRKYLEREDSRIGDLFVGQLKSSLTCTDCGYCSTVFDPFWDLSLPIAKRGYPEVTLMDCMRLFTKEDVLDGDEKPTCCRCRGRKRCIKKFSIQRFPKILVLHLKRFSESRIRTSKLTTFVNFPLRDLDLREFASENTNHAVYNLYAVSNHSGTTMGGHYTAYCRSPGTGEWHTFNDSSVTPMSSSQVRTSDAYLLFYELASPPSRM
#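 Deubiquitinase activity read as fluorescence (485/531 nm) after Ub-CHOP2 cleavage activates the enterokinase reporter on its substrate; USP2 core 10nM, Ub-CHOP2 and substrate 25nM each, 30min compound preincubation then 60min RT; data normalized to NEM, curves fitted.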
# Active calls of the source: *; i = inactive; ? = inconclusive; · = no result given; ! = not confirmed by another sample. Sampled rows, rich in hits. Any-hit rate of the full collection: about 4.8%. Unless noted, calls follow the shape of the dose curve; as a rule, active = well fitted curve in the direction sought with a large enough effect; inconclusive = small, poorly fitted or top-dose-only effect, or another doubt; inactive = no such curve, though single readings can be large; an effect the other way counts as inactive or inconclusive.
SMILES,IL1B secr inh,USP1-UAF1 inh,ATXN viability,ATXN2 expr inh,USP2a block
CCc1cc(C(=O)N2CCN(S(=O)(=O)c3ccccc3F)CC2)sc1C,-2.6,-0.8%,i,-24.0%,0.1%
CCc1ccc2[nH]c(=O)c(CN(CCCN3CCOCC3)C(=O)Nc3ccc(Cl)cc3)cc2c1,?,-8.7%,i,-21.4%,2.0%
CN(C)CCCN1C(=O)c2cccc3c([N+](=O)[O-])ccc(c23)C1=O,-51.1*,-18.1%,·,?,16.9%
Cc1nc(SCC(=O)Nc2ccccc2Cl)c2c(C)c(C)sc2n1,1.8,-7.9%,i,-20.6%,0.2%
CCC(C)NC(=O)c1cc2c(=O)[nH]c3ccc(C)cc3c2s1 (centres undefined),-52.5*,-20.5%,i,-13.9%,-1.4%
CCCCC(=O)NC(c1ccccc1OC)c1ccc2cccnc2c1O (centres undefined),180.0,-13.0%,i,3.98µM*,2.7%
NC(=NCCc1c[nH]c2ccccc12)NC(=O)c1ccc(F)cc1,-62.9*,-20.1%,i,-3.1%,2.7%
Cc1cc2nc3ccc(=[N+](C)C)cc-3sc2cc1N,-17.2,?,12.6µM*,7.08µM*,-1.9%
COc1ccc(N(C(=O)c2snc(C(N)=O)c2N)C(C(=O)NCc2ccccc2)c2ccc(F)cc2)c(OC)c1 (centres undefined),?,-8.0%,i,-11.8%,-2.1%
CCOC(=O)C1(C)Oc2cccnc2NC1=O (centres undefined),-69.7*,-5.4%,i,-22.0%,-2.3%
CCCCN(CC)CCNC(=O)c1cc2c(=O)n(C)c3ccccc3c2s1,-86.2*,-25.7%,i,-32.1%,0.7%
O=[N+]([O-])c1ccc(N2CCN(c3ccccn3)CC2)c(Cl)c1,-58.7*,-18.1%,i,36.4%,-1.6%
O=C(NCCCN1CCCCCC1)c1ccc2c(Cl)c3c(nc2c1)CCCC3,-71.4*,-20.2%,?,-4.1%,4.4%
C#CCOc1ccc(C2C(C(=O)OC)=C(C)NC3=C2C(=O)c2ccccc23)cc1OCC (centres undefined),·,-24.1%,?,-22.6%,·
COc1ccc(C#Cc2cccc(-c3nc(C(=O)N4CCN(C)CC4)cc4c3[C@H](CCO)N(S(=O)C(C)(C)C)C4)c2)cc1OC (some centres undefined),-18.8,·,?,8.4%,·
CC(C)CC(N)c1csc(Nc2ccc(C(F)(F)F)cn2)n1 (centres undefined),-54.0*,·,?,?,·
CCN(CC)c1ccc(NC(=O)OC)cc1,-12.9,-9.7%,i,6.0%,-4.4%
COc1ccccc1C(=O)NCC(=O)OCC(=O)N(CC(C)C)c1c(N)n(Cc2ccccc2)c(=O)[nH]c1=O,-3.1,1.1%,i,-2.0%,0.9%
CNC(=S)N/N=C1\C(=O)c2cccc3cccc1c23,-97.8*,-1.4%,?,-9.0%,-4.5%
Cc1cc(N2CCC(C)CC2)nc(SCC(=O)c2ccccc2)n1,-61.7*,-14.2%,i,17.9%,-6.1%
O=c1cc(C=NNc2ccccc2)[nH]c(=O)[nH]1,-5.9,-20.0%,i,-2.7%,·
CCCCCCCCN1C(=O)[C@H](CC(=O)NCc2ccccc2)C[C@@]2(C(=O)OCC)CCCC=C12,-72.5*,·,?,?,·
CC[C@H](C)[C@H](N)C(=O)O,·,·,i,20.2%,·
COc1ccccc1CC(Cc1nc2ccccc2[nH]1)c1nc2ccccc2[nH]1 (centres undefined),-25.9,-20.8%,?,-20.7%,0.2%
CC(C)C[C@@H](COCc1ccc(C(F)(F)F)cc1)N1CCN(C(=O)c2ccc(C(F)(F)F)cc2)CCC1=O,-75.7*,·,?,?,·
COc1ccc(C(CNC(=O)c2oc3ccc(Br)cc3c2C)N2CCCCC2)cc1 (centres undefined),-82.1*,-23.5%,?,-29.6%,-3.2%
CCOC(=O)N1CCC(=C2c3ccc(Cl)cc3CCc3cccnc32)CC1,8.3,-26.3%,?,14.1µM*!,-1.9%
O=C(/C=C/c1ccccc1[N+](=O)[O-])N1CCCCC1,-5.0,-18.3%,i,17.2%,1.1%
